Compound activity: PubChem, several laboratories
GALR2 ag: activates the human galanin receptor 2 | O43603 | GALR2-expressing cells, agonist activation read-out | 0.48% of 140,000 active | activation, % (concentration not given with the values) | AID 803; in the data active = activation above about 5%, passing the limit was not always enough;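 also: 0% = vehicle buffer wells and 100% = reference agonist at full effect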
Target sequence (O43603 whole entry, looked up): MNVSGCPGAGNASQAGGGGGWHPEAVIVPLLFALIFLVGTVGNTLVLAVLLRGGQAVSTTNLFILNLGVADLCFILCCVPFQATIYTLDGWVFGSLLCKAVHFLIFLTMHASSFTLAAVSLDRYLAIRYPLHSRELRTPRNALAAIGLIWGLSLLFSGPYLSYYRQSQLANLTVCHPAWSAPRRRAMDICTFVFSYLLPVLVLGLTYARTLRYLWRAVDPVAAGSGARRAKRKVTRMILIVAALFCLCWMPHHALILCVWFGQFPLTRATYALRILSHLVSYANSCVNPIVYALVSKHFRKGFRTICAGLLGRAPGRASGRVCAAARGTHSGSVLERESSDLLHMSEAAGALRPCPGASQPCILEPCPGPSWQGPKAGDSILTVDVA
CD11b adhes inh: blocks human CD11b/CD18 adhesion to fibrinogen; inhibition, % at 10 µM; P05107+P11215; K562 CD11b/CD18 adhesion to fibrinogen, ATPlite luminescence; Mn2+ added to activate the integrin; 0.54% of 93,000 active;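 active = primary inhibition of 50% or more at 10 µM, then 40% or more on retest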
S1P2 ag: S1P2 (human) receptor agonism; S1P2-expressing cell line, agonist reporter read-out; activation, % at 4.5 µM; 0.46% of 97,000 active; AID 729; in the data active = activation above about 16%;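 also: 0% = vehicle low control and 100% = maximal reference agonist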
S1P2 blocker: S1P2 (human) receptor antagonism; cell-based S1P2 antagonist assay, inhibition at 5 uM; inhibition, % at 5 µM; 0.21% of 97,000 active; AID 736; in the data active = inhibition above about 45%;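 also: CRE beta-lactamase reporter cells expressing human S1P2 stimulated with S1P; 0% = agonist at EC80 alone and 100% = agonist plus reference antagonist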
GALR2 antag: GALR2 (human) receptor antagonism. 0.39% of 140,000 active. GALR2-expressing cells, antagonist mode. inhibition, % at 4 µM. O43603; in the data active = inhibition above about 27%;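 also: cells stimulated with galanin 1-16 at roughly its EC80; 0% = agonist challenge control and 100% = basal control without agonist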
CD11b adhes enh: enhancers of human CD11b/CD18 binding to fibrinogen | K562 CD11b/CD18 adhesion to fibrinogen, ATPlite luminescence | activation, % at 10 µM | AID 1499 | P05107+P11215 | 0.07% of 93,000 active;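 active = 10 µM primary screen giving 50% or more activity, confirmed by 40% or more on retest at that dose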
Starred values were filed as active, the others as inactive; nt = no result shown. Most compounds without a hit are left out; they make up all but 1.5% or so of the library.

SMILES | GALR2 ag | CD11b adhes inh | S1P2 ag | S1P2 blocker | GALR2 antag | CD11b adhes enh
Cc1cc(C)c(C)c(OC(=O)c2sc(Cl)nc2C)c1 | 0 | nt | nt | nt | -36 | nt
CC1=CC(C)(C)N(S(=O)(=O)c2ccc(F)cc2)c2ccc(C)cc21 | -2 | 36 | -2 | -25 | -8 | -3
CCOc1ccc(/C=C/C(=O)c2cc(Br)ccc(=O)c2O)cc1 | 1 | nt | nt | nt | -9 | nt
COc1cc(/C=C(\C#N)c2nc3ccccc3s2)ccc1OCC(=O)Nc1ccccc1 | -1 | nt | nt | nt | 4 | nt
COCC(C)n1c(-c2ccc3c(c2)NC(=O)CO3)csc1=Nc1ccc(OC(F)F)cc1 (stereo unspecified) | -1 | 96* | -7 | 11 | 6 | -10
O=C(O)CCC(=O)NNC(=O)c1ccc(Br)cc1 | 0 | nt | nt | nt | 0 | nt
Cc1ccc(C(=O)C[n+]2cc(-c3ccc(C)cc3)n3c2CCCCC3)cc1 | -2 | 54* | -2 | 11 | -11 | -6
Cc1cc(C)n(-c2nc3ccccc3nc2Nc2ccc3c(c2)OCO3)n1 | 0 | nt | nt | nt | 4 | nt
O=C(Cn1c2ccccc2c(=O)c2ccccc21)N/N=C/c1cc([N+](=O)[O-])ccc1N1CCCCCC1 | -1 | -9 | -3 | 4 | -4 | 107*
CCn1c(SCC(=O)c2ccc(OC)cc2)nnc1C1CC1 | 1 | 12 | -1 | -3 | 1 | 5
CC(=O)Nc1cc(C)c(S(C)(=O)=O)c(C)c1 | -1 | nt | nt | nt | -1 | nt
Cc1nc2sc3c(NCc4ccco4)ncnc3c2c2c1COC(C)(C)C2 | -2 | nt | 26* | -34 | -14 | nt
Cc1ccc(S(=O)(=O)Nc2c(C)[nH]c(=O)[nH]c2=O)cc1C | 5.9* | nt | nt | nt | 6 | nt
COc1cc(/C=C(\C#N)c2nc3ccccc3[nH]2)ccc1OC(=O)c1ccco1 | 0 | nt | nt | nt | -18 | nt
Nc1ccc(-c2nc3ccc(-c4nc5ccccc5o4)cc3[nH]2)cc1 | 6.4* | 18 | 1 | -15 | 8 | -6
COc1ccc(Cl)cc1C(=O)NNC(=S)NC(=O)c1cc(-c2ccccc2)nc2ccccc12 | -3 | 16 | -4 | 3 | 11 | 62*
CCCOc1ccc(CSc2nc3ccccc3[nH]2)cc1 | -1 | nt | -8 | 48* | 3 | nt
CCN1CCN(c2nc3c(c(=O)[nH]c(=O)n3C)n2CCSc2nc3ccccc3s2)CC1 | 0 | 19 | -2 | 8 | 5 | -2
CC(C)CN(CC(C)C)c1nc(N)c(C#N)c(CC#N)c1C#N | 6.3* | 5 | -3 | -28 | -3 | 2
c1ccc(Nc2ncnc3sc4c(c23)CCC4)cc1 | 0 | nt | -1 | 10 | -6 | nt
COc1ccccc1OCCn1cc(/C=C(\C#N)C(=O)NCc2ccco2)c2ccccc21 | -1 | nt | nt | nt | 4 | nt
Cc1onc(C(=O)N2C(C)CCCC2C)c1[N+](=O)[O-] (stereo unspecified) | -2 | nt | nt | nt | 0 | nt
CC(C)c1ccc(-c2nc(N3CCCC3)nc3n[nH]c(N)c23)cc1 | 6.2* | -12 | nt | nt | 3 | -6
Cc1nc(NCc2ccc3c(c2)OCO3)c2nnn(Cc3ccccc3)c2n1 | 6.8* | -14 | nt | nt | -4 | -1
COc1ccc(NC2=NCC(Cc3ccc(Br)cc3)S2)cc1 (stereo unspecified) | 1 | nt | nt | nt | 4 | nt
SMILES | GALR2 ag | CD11b adhes inh | S1P2 ag | S1P2 blocker | GALR2 antag | CD11b adhes enh
Cc1ccc(S(=O)(=O)NCC(=O)NCc2ccncc2)cc1 | -1 | nt | 1 | -4 | 11 | nt
COc1ccccc1OCCOc1ccc(/C=C2/C(=N)N3OC(C)=CC3=NC2=O)cc1OC | -2 | nt | -4 | -7 | 0 | nt
CC(C)(C#CCN1CCCCC1)OCCOC(c1ccccc1)c1ccccc1 | 0 | nt | nt | nt | -1 | nt
O=C(/C=C\c1ccc2c(c1)OCO2)Nc1c2c(nn1-c1ccc(Cl)cc1)CSC2 | -1 | nt | nt | nt | 8 | nt
Cc1cc(C(=O)NNC(=S)NC(=O)/C=C/c2ccccc2Cl)n[nH]1 | 1 | 65* | -3 | -31 | -3 | 1
COc1cccc(Nc2nc3ccccc3nc2-n2nc(C)cc2C)c1 | 23* | -4 | 38* | -48 | -1 | 3
O=C(Nc1nc2ccccc2s1)c1ccc(N2CCCCC2)c([N+](=O)[O-])c1 | -1 | nt | nt | nt | 3 | nt
CCc1nc2ccccc2c(C(=O)OCC(=O)Nc2cccc(S(=O)(=O)N3CCOCC3)c2)c1C | 0 | nt | 18* | 15 | 13 | nt
COc1ccc(C(=O)OCC(=O)c2ccc(C3CCCCC3)cc2)cc1 | 0 | 93 | -7 | 20 | -6 | -8
